Source: PubChem BioAssay (National Center for Advancing Translational Sciences (NCATS))
Compounds with a hit are over-represented: about 4.7% of the library has one in this group of screens.
D1 agonist: Allosteric Agonists of the Human D1 Dopamine Receptor: qHTS. AID 504660, 2011. 1% of 360,000 active. HEK293 T-REx D1 cells, calcium flux, agonist mode. D(1A) dopamine receptor (Homo sapiens), P21728. activation, % at 2 µM
Target sequence (P21728 whole entry, looked up): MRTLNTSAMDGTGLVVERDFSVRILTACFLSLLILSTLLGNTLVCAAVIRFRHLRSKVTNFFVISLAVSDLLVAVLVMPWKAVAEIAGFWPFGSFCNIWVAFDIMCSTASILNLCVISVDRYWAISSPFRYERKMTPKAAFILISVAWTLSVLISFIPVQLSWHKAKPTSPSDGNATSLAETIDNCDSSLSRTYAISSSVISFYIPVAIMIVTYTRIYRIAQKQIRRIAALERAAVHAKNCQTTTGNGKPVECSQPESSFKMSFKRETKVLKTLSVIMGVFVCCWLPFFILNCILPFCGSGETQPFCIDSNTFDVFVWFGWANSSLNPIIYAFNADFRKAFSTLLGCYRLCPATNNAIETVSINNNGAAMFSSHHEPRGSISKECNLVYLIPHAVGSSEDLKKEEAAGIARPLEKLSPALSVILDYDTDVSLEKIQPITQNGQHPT
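Tetracycline-induced HEK293 TREx D1 cells, force-coupled to calcium signalling, were dye-loaded with a no-wash calcium kit. Compound was pin-added after a 10 s baseline. Fluorescence was read kinetically at 1 cycle/s for 180 s, with calcium rises flagged as agonism.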
TRHR PAM: qHTS for Small Molecule Agonists and Allosteric Enhancers of Human TRH Receptor: Primary Screen for Enhancers; Thyrotropin-releasing hormone receptor (Homo sapiens), P34981; TRHR cells, fluo-8 calcium fluorescence, EC20 TRH enhancement; enhancement, % at 2 µM; 0.66% of 360,000 active; AID 493056, 2011; in the data active = enhancement above about 30%
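Enhancer read-out: after compound pinning and an initial kinetic agonist-mode read, an EC20 of TRH (10 nM final) was injected and fluo-8 calcium signal (Ex 480/Em 530) followed at 1 s/cycle for 100 cycles in TRHR-expressing cells.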
TRHR ag: qHTS for Small Molecule Agonists and Allosteric Enhancers of Human TRH Receptor: Primary Screen for Agonists | activation, % at 2 µM | 0.18% of 360,000 active | AID 493084, 2011 | TRHR cells, calcium flux fluo-8, FDSS agonist mode
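TRHR-expressing cells, plated overnight in medium with 10% serum, were loaded with fluo-8 calcium dye at room temperature. After a 10 s baseline, library compound was pin-added and calcium release was recorded kinetically (ex 480/em 530) as agonist response.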
D1 antagonist: Antagonist of Human D 1 Dopamine Receptor: qHTS. D(1A) dopamine receptor (Homo sapiens), P21728. 3.2% of 360,000 active. HEK293 TREx D1 cells, calcium flux, dopamine EC80; active compounds read low. activity change, negative = inhibition, % at 10 µM. AID 504652, 2011; in the data active = activity change below about -30%
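Inducible Hek293 Trex D1 cells (tetracycline, overnight, 30 C). Calcium dye 30–90 min RT. Antagonist mode: EC80 dopamine added after 180 s compound read.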
D1 PAM: Potentiators of Human D1 Dopamine Receptor: qHTS; D(1A) dopamine receptor (Homo sapiens), P21728; HEK293 TREx D1 cells, calcium flux, dopamine EC20 potentiation; potentiation, % at 10 µM; 0.036% of 360,000 active; AID 504651, 2011; in the data active = potentiation above about 30%
Large screens that a line does not name were inactive. Rule as the data show it, unless noted: active = activation above about 30%; inactive = the rest.

COc1cc(/C=N\NC(=O)CC#N)ccc1OC/C=C/c1ccccc1	D1 antagonist -38
Cc1ccc(C(=O)NC(C)c2ccc(F)cc2)cc1 (centres undefined)	none
O=C(CSc1nnc(CNC(=O)c2ccc(F)cc2)o1)NCCc1ccccc1	none
CC(C)[C@H](NC(=O)C1CCN(S(=O)(=O)c2ccccc2)CC1)C(=O)NCc1ccccc1	D1 antagonist -44.7
CCOC(=O)/C(=C/C=C1\Sc2cc(OCC)c(OCC)cc2N1CC)C(C)=O	D1 agonist 215.9, TRHR PAM 48.1, TRHR ag 244.1, D1 antagonist -30.3
CCOC(=O)c1ccc(CC(=O)c2ccc(O)c(O)c2O)o1	D1 antagonist -48
CC(=O)Nc1ccc(Sc2ccccc2C(=O)Nc2ccc(F)cc2)cn1	D1 agonist 46.2
CCOC(=O)CSc1nc2nc(C)cc(C)n2n1	none
NS(=O)(=O)c1ccc(NC(=O)C(Sc2ccccc2)c2ccccc2)cc1 (centres undefined)	D1 antagonist -32.8
CSc1ccc(N2CCN(CCCNC(=O)Nc3ccccc3F)CC2)cc1	D1 agonist 75
Cc1cc(C=C2C(=O)c3ccccc3C2=O)c(C)n1-c1ccccc1	D1 agonist 33
COc1cccc(NC(=O)c2ccc3[nH]c(C)cc(=O)c3c2)c1	none
Cc1cc(Oc2c(C(F)(F)F)oc3c(CN4CCC(C)CC4)c(O)ccc3c2=O)cc(C)c1Cl	none
COc1ccc(/C=C/C(=O)c2ccccc2)cc1COc1ccccc1F	D1 agonist 38
O=C(NCCOc1ccccc1)c1ccccc1[N+](=O)[O-]	none
CCN(Cc1ccccc1)C(=O)c1cccc(S(=O)(=O)N2CCN(c3ccc(F)cc3)CC2)c1	D1 antagonist -63.3
O=C(C1CC1)N1CCN(c2nc3ccc(F)cc3s2)CC1	none (no result: D1 antagonist)
COc1ccc(-c2noc(N3CCC(C(=O)Nc4ccc(F)cc4F)CC3)n2)cc1	none
CCc1cccc(NC(=O)Cn2nc(C)c3sc4ccccc4c3c2=O)c1	D1 antagonist -42
CSc1nc(NC(C)(C)C)nc(Oc2ccc(=O)n(C)n2)n1	D1 antagonist -34
CC(C(=O)OCC(=O)Nc1ccc2c(c1)OCO2)N1C(=O)c2ccccc2C1=O (centres undefined)	none
O=C1/C(=C/c2ccco2)Oc2c1ccc(O)c2CN1CCCCC1	none
O=c1oc2ccc3ccccc3c2cc1-c1nnc(Nc2cccc(F)c2)s1	none
CCS(=O)(=O)N1CCN(S(=O)(=O)c2ccc3ccccc3c2)CC1	none
CCCCCC(=O)Nc1ccc(N2CCN(CC)CC2)c(Cl)c1	D1 antagonist -52.1
Nc1c(-c2nc(-c3ccncc3)no2)nnn1CC(=O)Nc1ccccc1	none
N#Cc1ccc(C(=O)NCc2ccc3c(c2)CCN3C(=O)c2ccc(F)cc2)cc1	D1 antagonist -33
COc1cc(C(=O)Nc2ccc3c(c2)C(=O)c2ccccc2C3=O)cc(OC)c1OC	D1 antagonist -49.6
COc1ccccc1N1CCN(C2CCCN(C(=O)CN3CCCC3=O)C2)CC1 (centres undefined)	D1 antagonist -31.7
Cc1ccc(NC(=O)NC(=O)CN2C(=O)NC3(CCCCCCC3)C2=O)c(C)c1	none
Cc1ccc(OCCNC(=O)c2cccc(Oc3ccc(C(F)(F)F)cc3[N+](=O)[O-])c2)cc1	D1 agonist 44.5
CCCOc1cccc(C(=O)NC(=S)Nc2ccc(N3CCN(C)CC3)cc2)c1	none
CCOc1ccccc1NC(=O)CSc1nnc(CC)c(CC)n1	none
Cc1[nH]c2ccccc2c1C(=O)CN1C(=O)C(=O)N(Cc2ccco2)C1=O	none
CC(C)c1c(C(=O)N/N=C/c2cccs2)nnn1-c1nonc1N	none
